According to PubChem BioAssay AID1347426 (Functional Genomics Laboratory (NCATS/FGL), 2020):
Out of some 31,000 sequences screened, about 1,400 (4.5%) were called active. Many of the other results were omitted from the sample, so actives are more common in it than they were. A number with no mark means an inactive call.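 Rule for the calls: active = median seed-adjusted z-score above 1 or below -1; inactive = the rest.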

assay: Novel Modifiers of Survival Motor Neuron (SMN) Protein: Gene Identification via Genome-wide siRNA Screen; conditions: HEK293T SMN2-luciferase reporter, siRNA knockdown, 72 h; actives lie on both sides;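 note: luminescence tracks full-length SMN protein made from the SMN2 reporter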
Source text: Spinal muscular atrophy (SMA) is the most common neuromuscular autosomal recessive disorder and one of the leading genetic causes of infant death. SMA results from mutations inducing loss of function or deletion in the survival of motor neuron-1 gene (SMN1), leading to deficiency of the survival motor neuron (SMN) protein. Although a second nearly identical gene, SMN2, is retained in humans, its expression primarily produces an aberrantly spliced isoform that is largely unstable and quickly degraded. We performed a genome-wide RNAi screen using a cell-based reporter assay to identify genes and pathways that modulate SMN protein stability. The screen identified over 200 genes that led to the greatest increase or decrease in luciferase expression.
Using HEK293T cells stably expressing a luciferase reporter that combines the promoter and splicing based cassettes in tandem with the major portion of the native SMN2 cDNA with luciferase, we performed a genome-wide RNAi screen to identify modulators of SMN protein levels. Luciferase is expressed when full-length SMN protein is generated with luminescence signal proportional to SMN protein levels. Our luciferase-based reporter assay was used to screen Ambion Silencer Select Human Druggable Genome siRNA library (10418 genes, 3 unique siRNAs per gene) using lipid-based reverse transfection.
Briefly, 1 pmol of each siRNA was spotted to a well of a 384-well plate (Corning, Corning, NY) and 20 microL of serum-free DMEM containing […] of Lipofectamine RNAiMax (Life Technologies, Carlsbad, CA) was then added to each well. Transfected cells were maintained at 37 degrees C in 5% CO2 for 72 hours, 20 microL of ONE-Glo Reagent (Promega) was added to wells for luciferase quantification. Raw luminescence reads were normalized to Ambion(R) Silencer(R) Negative Control #2 siRNA, then log10 transformed. A robust statistical measure of median absolute deviation (MAD) to standardize siRNA activities from each screen. Common Seed Analysis was used to help prioritize clean hits as opposed to those appearing to arise from seed based off-target effects. Candidate modulators were defined as the genes having a MAD score greater than 1.0 or less than -1.0.

Question: Which median seed-adjusted z-score does the source give for CCAGCUCUUCCAUACAAUATT against RAB9A here?
Answer: Its median seed-adjusted z-score is 0.247.

Question: With GAGACUGCACAACACGAUATT against TMEM11 as the sequence, how does the median seed-adjusted z-score read?
Answer: The median seed-adjusted z-score was -0.00121.

Question: Which median seed-adjusted z-score does the source give for GCUUUCCGAUGAUGAGAGATT against LEO1 here?
Answer: The median seed-adjusted z-score was 1.2 (active).

Question: For CACCUGCUAUGUUACGGGATT against BAT2, which median seed-adjusted z-score is on record?
Answer: Its median seed-adjusted z-score is 0.0889.

Question: For GGAGUUAUAUUUAGUGAUATT against ABCA10, which median seed-adjusted z-score is on record?
Answer: Its median seed-adjusted z-score is -0.104.

Question: For CCUACGUUACUUUCCCUCATT against FOXD4L6, which median seed-adjusted z-score is on record?
Answer: Its median seed-adjusted z-score is -0.137.

Question: Which median seed-adjusted z-score does the source give for CCGCUUGACUAUGAGCUCATT against TTC7A here?
Answer: Its median seed-adjusted z-score is -0.303.

Question: Which median seed-adjusted z-score does the source give for GGAUUUGCCGAAUUAACAATT against RELB here?
Answer: Its median seed-adjusted z-score is 1.16 (active).

Question: For AGAUAGUUCUGGAACUGGATT against HES2, which median seed-adjusted z-score is on record?
Answer: The median seed-adjusted z-score was -0.186.

Question: For CCUUCAUCCGGAAAUUAAATT against ZIM3, which median seed-adjusted z-score is on record?
Answer: Its median seed-adjusted z-score is -0.02.

Question: Which median seed-adjusted z-score does the source give for AGAACAACGUGAAGGCACATT against TNPO2 here?
Answer: The median seed-adjusted z-score was 0.0785.

Question: For GGCUGACCUGUACCACUUUTT against SH3BP1, which median seed-adjusted z-score is on record?
Answer: Its median seed-adjusted z-score is -0.225.

Question: Which median seed-adjusted z-score does the source give for CAGCUUCGAUAUAAGGAAATT against MYST2 here?
Answer: The median seed-adjusted z-score was -1.46 (active).

Question: Which median seed-adjusted z-score does the source give for CCUCCGAAUUCUCAACAUATT against CSNK1E here?
Answer: The median seed-adjusted z-score was -0.796.

Question: Which median seed-adjusted z-score does the source give for GGCUGGAUGUCAUUGAGAATT against SRGAP3 here?
Answer: Its median seed-adjusted z-score is -0.0961.

Question: For CACCCGCGCUCAUGAGAAATT against KLC2, which median seed-adjusted z-score is on record?
Answer: The median seed-adjusted z-score was 0.0706.

Question: With CUAUGGUAGCGACACUGCATT against LILRB1 as the sequence, how does the median seed-adjusted z-score read?
Answer: The median seed-adjusted z-score was 0.539.

Question: For GAUAUAUCCGAAACCAGUATT against PDGFD, which median seed-adjusted z-score is on record?
Answer: The median seed-adjusted z-score was 0.366.

Question: Which median seed-adjusted z-score does the source give for CCUACACGGUCCUUCGUAATT against HEPHL1 here?
Answer: The median seed-adjusted z-score was 0.0681.

Question: With GGCAUUCGCUUGAACAGCATT against DRG1 as the sequence, how does the median seed-adjusted z-score read?
Answer: The median seed-adjusted z-score was 0.336.

Question: Which median seed-adjusted z-score does the source give for GGUUGCUAUCAAUACCCUUTT against SLC22A18 here?
Answer: Its median seed-adjusted z-score is -0.654.

Question: With AGACGAUCCGGGUAAAGUUTT against LSM7 as the sequence, how does the median seed-adjusted z-score read?
Answer: Its median seed-adjusted z-score is -0.45.

Question: With CAAGGAGCAAGGUUCGGAATT against KIRREL3 as the sequence, how does the median seed-adjusted z-score read?
Answer: Its median seed-adjusted z-score is -0.206.

Question: With AGCGCAUGAUUGACAGUGATT against CACNG1 as the sequence, how does the median seed-adjusted z-score read?
Answer: Its median seed-adjusted z-score is -0.452.

Question: Which median seed-adjusted z-score does the source give for AGGAGAUCGUCGACCUGGUTT against TUBA3C here?
Answer: The median seed-adjusted z-score was -0.0806.

Question: With CGAGUACUGUCUCAAGGUATT against TTC9B as the sequence, how does the median seed-adjusted z-score read?
Answer: Its median seed-adjusted z-score is -0.272.

Question: For ACCGAGAGAUGGUAUAUGATT against SUPT4H1, which median seed-adjusted z-score is on record?
Answer: The median seed-adjusted z-score was -1.01 (active).

Question: For GCUUAUCCAUUGGAACUGUTT against NEK9, which median seed-adjusted z-score is on record?
Answer: Its median seed-adjusted z-score is 0.0698.

Question: With GACUCAAUGGUUUGCAUUATT against CTDP1 as the sequence, how does the median seed-adjusted z-score read?
Answer: The median seed-adjusted z-score was -2.29 (active).

Question: Which median seed-adjusted z-score does the source give for GGACAUGAACCAUACGAAUTT against PRPF8 here?
Answer: The median seed-adjusted z-score was -1.54 (active).

Question: With GCAUGUCCCGAAAACAAGATT against KLF7 as the sequence, how does the median seed-adjusted z-score read?
Answer: Its median seed-adjusted z-score is 0.393.

Question: For GGAUGACGGUGUCUACUCATT against CLCA1, which median seed-adjusted z-score is on record?
Answer: Its median seed-adjusted z-score is 0.015.

Question: For GCAAUUUGCUGUUGCCGAATT against RHBDD1, which median seed-adjusted z-score is on record?
Answer: The median seed-adjusted z-score was 0.00277.

Question: Which median seed-adjusted z-score does the source give for GAAUCACCAGCUAAACUAUTT against STARD6 here?
Answer: Its median seed-adjusted z-score is 0.0605.

Question: Which median seed-adjusted z-score does the source give for GAAUUUUGAUGUCAUACGATT against DTNB here?
Answer: Its median seed-adjusted z-score is -0.142.

Question: Which median seed-adjusted z-score does the source give for GAUGUGAAAUGGAGAAGUATT against KLF5 here?
Answer: The median seed-adjusted z-score was -0.338.

Question: Which median seed-adjusted z-score does the source give for GAACUAUCAGAGCAGUUUUTT against LONP2 here?
Answer: The median seed-adjusted z-score was 1.52 (active).

Question: For GGCGACUGUUUAUACAUGATT against ALDH7A1, which median seed-adjusted z-score is on record?
Answer: Its median seed-adjusted z-score is -0.406.

Question: For CAAAUCCUGUCUAACAAAATT against MYH7, which median seed-adjusted z-score is on record?
Answer: The median seed-adjusted z-score was 0.659.

Question: With CAACAGAAUAUGCCGUAUATT against SNRPA1 as the sequence, how does the median seed-adjusted z-score read?
Answer: Its median seed-adjusted z-score is -2.71 (active).

Question: Which median seed-adjusted z-score does the source give for GGUAAUGCUUUAUUCCAAATT against ZNF677 here?
Answer: The median seed-adjusted z-score was -0.441.

Question: With CUUCAUAUUUGACACCUAUTT against SLC25A26 as the sequence, how does the median seed-adjusted z-score read?
Answer: The median seed-adjusted z-score was 0.0213.

Question: With GGCUGAUAAAAAUCCACGATT against RICS as the sequence, how does the median seed-adjusted z-score read?
Answer: Its median seed-adjusted z-score is 0.665.

Question: For GUGUAAGAACUACUACAGATT against HPR, which median seed-adjusted z-score is on record?
Answer: The median seed-adjusted z-score was 0.237.

Question: Which median seed-adjusted z-score does the source give for GGAGGCUUCUUUAUGAAUUTT against FXYD4 here?
Answer: Its median seed-adjusted z-score is -0.0447.

Question: For GCUAAAGAGAGAUAUGGAATT against DARS, which median seed-adjusted z-score is on record?
Answer: The median seed-adjusted z-score was 0.

Question: With GCAACACCGACGUAAAGAATT against ALOX5 as the sequence, how does the median seed-adjusted z-score read?
Answer: The median seed-adjusted z-score was -0.201.

Question: For GGCUUUUAGAGUACGACAATT against ZFP30, which median seed-adjusted z-score is on record?
Answer: Its median seed-adjusted z-score is 0.211.

Question: For GACUUACUUAGAUAUGAGATT against ZNF568, which median seed-adjusted z-score is on record?
Answer: The median seed-adjusted z-score was 0.501.

Question: With GCAUCGUCAAGGAUUGGAATT against ACTR1A as the sequence, how does the median seed-adjusted z-score read?
Answer: The median seed-adjusted z-score was 1.28 (active).

Question: With GCAUCGACCUGAUUCACAATT against AP3B2 as the sequence, how does the median seed-adjusted z-score read?
Answer: Its median seed-adjusted z-score is -2.45 (active).

Question: For GGUCCUAAGUUUGAAGUCATT against FRMPD2, which median seed-adjusted z-score is on record?
Answer: Its median seed-adjusted z-score is -0.329.

Question: Which median seed-adjusted z-score does the source give for CAGCUGUAGUUCUAACUAUTT against ZNF23 here?
Answer: The median seed-adjusted z-score was -0.106.

Question: For CACUGGAUUUGAGAGGUUATT against ABHD7, which median seed-adjusted z-score is on record?
Answer: The median seed-adjusted z-score was -0.301.
